These results are taken from PubChem BioAssay (NCI).

About 79,000 compounds went through this panel and 15% of them were active in at least one assay; those are over-represented in the sample as a whole. Unmarked numbers belong to inactive results. Active and inactive are the calls of the source. Cut-off read from the data, not from the text of the source: active = growth inhibition above about 70%; inactive = the rest.

A short description of experiment [1]: NCI Yeast Anticancer Drug Screen. Data for the rad50 strain (AID 155).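 Note: 0% = growth of vehicle-only cultures of the same strain.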 The note with it: S. cerevisiae rad50 strain growth inhibition, stronger effect = higher value. In a few lines: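 Cells are treated with compound, grown, and their growth is then scored against vehicle-only cultures of the same repair-deficient yeast strain.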
A short description of experiment [2]: NCI Yeast Anticancer Drug Screen. Data for the mec2-1 strain (AID 157). The note with it: S. cerevisiae mec2-1 strain, stronger effect = higher value. An outline of the steps: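 Each compound was tested on mec2-1 yeast, a strain altered in DNA damage repair or cell cycle control. Growth inhibition is reported relative to vehicle.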
Experiment [3] is described as follows: NCI Yeast Anticancer Drug Screen. Data for the sgs1 mgt1 strain (AID 161).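 Note: 0% = growth of cultures given vehicle only.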 The note with it: S. cerevisiae sgs1 mgt1 strain, stronger effect = higher value. An outline of the steps:
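Mutant yeast exposed to compound; growth scored against vehicle-only wells.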

A short description of experiment [4]: NCI Yeast Anticancer Drug Screen. Data for the cln2 rad14 strain (AID 165).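 Note: 0% = growth equal to vehicle treated cultures.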 The note with it: S. cerevisiae cln2 rad14 strain, stronger effect = higher value. An outline of the steps: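 Test compounds were added to cln2 rad14 yeast cultures; inhibition of growth was then determined by comparison with vehicle treatment.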
The nature of experiment [5]: NCI Yeast Anticancer Drug Screen. Data for the bub3 strain (AID 167). The note with it: S. cerevisiae bub3 mutant strain, stronger effect = higher value. An outline of the steps:
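Part of a panel of yeast mutants defective in DNA damage repair or cell cycle regulation. Each strain is grown with compound, and inhibition is calculated relative to solvent-treated cultures.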

Experiment [6] is described as follows: NCI Yeast Anticancer Drug Screen. Data for the mlh1 rad18 strain (AID 175). The note with it: S. cerevisiae mlh1 rad18 strain growth inhibition, stronger effect = higher value. In a few lines: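 Inhibition values reflect reduced growth of mutant yeast versus vehicle-treated controls following compound exposure; the mutations affect DNA damage repair.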
[7] abbreviates: at 5.0 µM (retest, dose inferred, filed as 0.5).
Setting [8] is: at 50.0 µM (retest, dose inferred, filed as 5.0).

In the case of `c1ccc([As+](c2ccccc2)(c2ccccc2)c2cccc3ccccc23)cc1`, the growth inhibition in experiment [1] (setting [7]) is 88% (active); in experiment [1] (setting [8]) it was 99% (active); in experiment [1] (at 50.0 µM) it was 99% (active); in experiment [2] (setting [7]), 90% (active); in experiment [2] (setting [8]), 99% (active); in experiment [2] (at 50.0 µM) it was 99.1% (active). Moreover, the growth inhibition is 93% (active) in experiment [3] (setting [7]); 100% (active) in experiment [3] (setting [8]); 98.7% (active) in experiment [3] (at 50.0 µM); 86% (active) in experiment [4] (setting [7]); 99% (active) in experiment [4] (setting [8]); 99% (active) in experiment [4] (at 50.0 µM). Moreover, the growth inhibition in experiment [5] (setting [7]) is 90% (active); in experiment [5] (setting [8]), 99% (active); in experiment [5] (at 50.0 µM), 98.8% (active); in experiment [6] (setting [7]), 88% (active); in experiment [6] (setting [8]), 99% (active); in experiment [6] (at 50.0 µM) it was 98.8% (active).
As to `CC(=O)[C-](I)C(C)=O.CC(=O)[C-](I)C(C)=O.CC(=O)[C-](I)C(C)=O.[Ru+3]`, the growth inhibition in experiment [1] (setting [7]) was -6%; in experiment [1] (setting [8]), 90% (active); in experiment [1] (at 50.0 µM), 48.2%; in experiment [2] (setting [7]), 14%; in experiment [2] (setting [8]) it was 95% (active); in experiment [2] (at 50.0 µM), 90.5% (active). Moreover, the growth inhibition is 5% in experiment [3] (setting [7]); 89% (active) in experiment [3] (setting [8]); 35.8% in experiment [3] (at 50.0 µM); 26% in experiment [4] (setting [7]); 85% (active) in experiment [4] (setting [8]); 7.45% in experiment [4] (at 50.0 µM). Also, the growth inhibition in experiment [5] (setting [7]) was 18%; in experiment [5] (setting [8]), 90% (active); in experiment [5] (at 50.0 µM), -1.95%; in experiment [6] (setting [7]) it was 32%; in experiment [6] (setting [8]), 96% (active); in experiment [6] (at 50.0 µM) it was 53.5%.
On to `CC1(C)CC2(c3ccccc3)CC(c3ccccc3)C1C(C(=O)O)C2C(=O)O` (stereo not given), for which the growth inhibition in experiment [1] (setting [7]) is 28%; in experiment [1] (setting [8]) it was 99% (active); in experiment [1] (at 50.0 µM), 99.2% (active); in experiment [2] (setting [7]), 27%; in experiment [2] (setting [8]), 99% (active); in experiment [2] (at 50.0 µM), 99.3% (active). Also, the growth inhibition in experiment [3] (setting [7]) is 10%; in experiment [3] (setting [8]), 99% (active); in experiment [3] (at 50.0 µM), 99.2% (active); in experiment [4] (setting [7]) it was 7%; in experiment [4] (setting [8]), 99% (active); in experiment [4] (at 50.0 µM), 98.8% (active). Also, the growth inhibition in experiment [5] (setting [7]) is 35%; in experiment [5] (setting [8]) it was 96% (active); in experiment [5] (at 50.0 µM) it was 98.5% (active); in experiment [6] (setting [7]), 17%; in experiment [6] (setting [8]) it was 99% (active); in experiment [6] (at 50.0 µM), 99.2% (active).
Turning to `O=[N+]([O-])O.c1ccc([As+](c2ccccc2)(c2ccccc2)c2ccccc2)cc1`, the growth inhibition in experiment [1] (setting [7]) is 26%; in experiment [1] (setting [8]), 96% (active); in experiment [1] (at 50.0 µM), 97% (active); in experiment [2] (setting [7]), 43%; in experiment [2] (setting [8]), 99% (active); in experiment [2] (at 50.0 µM), 97.9% (active). Also, the growth inhibition is 21% in experiment [3] (setting [7]); 98% (active) in experiment [3] (setting [8]); 97% (active) in experiment [3] (at 50.0 µM); 7% in experiment [4] (setting [7]); 92% (active) in experiment [4] (setting [8]); 97.6% (active) in experiment [4] (at 50.0 µM). For the same compound, the growth inhibition was 16% in experiment [5] (setting [7]); 97% (active) in experiment [5] (setting [8]); 97% (active) in experiment [5] (at 50.0 µM); 24% in experiment [6] (setting [7]); 96% (active) in experiment [6] (setting [8]); 95.8% (active) in experiment [6] (at 50.0 µM).
As for `O=[n+]1c2ccccc2n([O-])c2ccccc21.[Cl][Cu][Cl]`, the growth inhibition is 90% (active) in experiment [1] (setting [7]); 98% (active) in experiment [1] (setting [8]); 99.1% (active) in experiment [1] (at 50.0 µM); 20% in experiment [2] (setting [7]); 99% (active) in experiment [2] (setting [8]); 99% (active) in experiment [2] (at 50.0 µM). Moreover, the growth inhibition in experiment [3] (setting [7]) is 36%; in experiment [3] (setting [8]), 98% (active); in experiment [3] (at 50.0 µM), 99.2% (active); in experiment [4] (setting [7]), 7%; in experiment [4] (setting [8]) it was 97% (active); in experiment [4] (at 50.0 µM), 97.6% (active). In addition, the growth inhibition was -3% in experiment [5] (setting [7]); 98% (active) in experiment [5] (setting [8]); 97.7% (active) in experiment [5] (at 50.0 µM); 57% in experiment [6] (setting [7]); 98% (active) in experiment [6] (setting [8]); 99% (active) in experiment [6] (at 50.0 µM).
For the compound `O=P(CCP(=O)(c1ccccc1)c1ccccc1)(c1ccccc1)c1ccccc1.[Cl][Sn]([Cl])([c]1ccccc1)[c]1ccccc1`, the growth inhibition in experiment [1] (setting [7]) is 82% (active); in experiment [1] (setting [8]), 97% (active); in experiment [1] (at 50.0 µM), 87.7% (active); in experiment [2] (setting [7]), 45%; in experiment [2] (setting [8]) it was 99% (active); in experiment [2] (at 50.0 µM), 90.1% (active). The growth inhibition in experiment [3] (setting [7]) was 91% (active); in experiment [3] (setting [8]), 98% (active); in experiment [3] (at 50.0 µM), 88.5% (active); in experiment [4] (setting [7]), 32%; in experiment [4] (setting [8]) it was 97% (active); in experiment [4] (at 50.0 µM), 88.8% (active). In addition, the growth inhibition in experiment [5] (setting [7]) was 81% (active); in experiment [5] (setting [8]), 98% (active); in experiment [5] (at 50.0 µM), 88% (active); in experiment [6] (setting [7]) it was 88% (active); in experiment [6] (setting [8]), 95% (active); in experiment [6] (at 50.0 µM), 91.6% (active).
Turning to `COc1ccccc1C(Cc1ccc(N2C(N)=NC(N)=NC2(C)C)cc1)C(=O)Nc1ccc(S(=O)(=O)F)cc1` (stereo not given), the growth inhibition is 3% in experiment [1] (setting [7]); 15% in experiment [1] (setting [8]); 90.1% (active) in experiment [1] (at 50.0 µM); 12% in experiment [2] (setting [7]); 2% in experiment [2] (setting [8]); 95% (active) in experiment [2] (at 50.0 µM). Further, the growth inhibition was 1% in experiment [3] (setting [7]); 22% in experiment [3] (setting [8]); 99.2% (active) in experiment [3] (at 50.0 µM); -2% in experiment [4] (setting [7]); -5% in experiment [4] (setting [8]); 55.4% in experiment [4] (at 50.0 µM). The growth inhibition in experiment [5] (setting [7]) was -3%; in experiment [5] (setting [8]), -4%; in experiment [5] (at 50.0 µM) it was 98.8% (active); in experiment [6] (setting [7]), 2%; in experiment [6] (setting [8]) it was 18%; in experiment [6] (at 50.0 µM), 99% (active).
For the compound `Cc1ccc(NC(=O)CBr)cc1`, the growth inhibition in experiment [1] (setting [7]) is 92% (active); in experiment [1] (setting [8]), 99% (active); in experiment [1] (at 50.0 µM), 99.1% (active); in experiment [2] (setting [7]) it was 97% (active); in experiment [2] (setting [8]) it was 100% (active); in experiment [2] (at 50.0 µM), 99.2% (active). The growth inhibition in experiment [3] (setting [7]) is 97% (active); in experiment [3] (setting [8]), 97% (active); in experiment [3] (at 50.0 µM), 99.2% (active); in experiment [4] (setting [7]) it was 97% (active); in experiment [4] (setting [8]), 99% (active); in experiment [4] (at 50.0 µM), 98.8% (active). Also, the growth inhibition was 95% (active) in experiment [5] (setting [7]); 99% (active) in experiment [5] (setting [8]); 99% (active) in experiment [5] (at 50.0 µM); 94% (active) in experiment [6] (setting [7]); 98% (active) in experiment [6] (setting [8]); 99% (active) in experiment [6] (at 50.0 µM).
On to `COc1ccc([As+](c2ccccc2)(c2ccccc2)c2ccccc2)cc1`, for which the growth inhibition in experiment [1] (setting [7]) was 82% (active); in experiment [1] (setting [8]) it was 98% (active); in experiment [1] (at 50.0 µM) it was 99.1% (active); in experiment [2] (setting [7]) it was 88% (active); in experiment [2] (setting [8]) it was 99% (active); in experiment [2] (at 50.0 µM) it was 98.8% (active). The growth inhibition is 93% (active) in experiment [3] (setting [7]); 99% (active) in experiment [3] (setting [8]); 98.7% (active) in experiment [3] (at 50.0 µM); 77% (active) in experiment [4] (setting [7]); 98% (active) in experiment [4] (setting [8]); 99% (active) in experiment [4] (at 50.0 µM). The growth inhibition in experiment [5] (setting [7]) is 95% (active); in experiment [5] (setting [8]), 99% (active); in experiment [5] (at 50.0 µM), 99% (active); in experiment [6] (setting [7]), 91% (active); in experiment [6] (setting [8]), 98% (active); in experiment [6] (at 50.0 µM), 99% (active).
With `CCOP(=S)(OCC)SCc1c(C)c(C)c(CSP(=S)(OCC)OCC)c(C)c1C`, the growth inhibition in experiment [1] (setting [7]) was 1%; in experiment [1] (setting [8]), -11%; in experiment [1] (at 50.0 µM) it was -4.3%; in experiment [2] (setting [7]) it was -4%; in experiment [2] (setting [8]), -2%; in experiment [2] (at 50.0 µM), -3.75%. Besides, the growth inhibition in experiment [3] (setting [7]) is -8%; in experiment [3] (setting [8]), 2%; in experiment [3] (at 50.0 µM), -12.2%; in experiment [4] (setting [7]), 1%; in experiment [4] (setting [8]) it was -10%; in experiment [4] (at 50.0 µM), 45%. Further, the growth inhibition in experiment [5] (setting [7]) is -4%; in experiment [5] (setting [8]) it was -4%; in experiment [5] (at 50.0 µM), -0.65%; in experiment [6] (setting [7]), 2%; in experiment [6] (setting [8]), -5%; in experiment [6] (at 50.0 µM), 8.8%.
